In publication PMC4336329 (PLoS ONE, 2015):
The whole screen tested about 310,000 compounds, of which about 14,000 (4.5%) showed an effect of 50% or more. The effect is printed as a negative number. This is one part of a sample in which strong results are shown more often than they occur.

Molecular target: human ether-à-go-go-related gene (hERG) potassium channel (human, UniProt Q12809)
Assay: primary screen, population patch clamp on CHO cells stably expressing hERG; higher = less effect of the substance
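Further: peak tail current of the secondary pulse compared with the same well before compound.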

Sequence of human ether-à-go-go-related gene (hERG) potassium channel (Q12809 whole entry, looked up): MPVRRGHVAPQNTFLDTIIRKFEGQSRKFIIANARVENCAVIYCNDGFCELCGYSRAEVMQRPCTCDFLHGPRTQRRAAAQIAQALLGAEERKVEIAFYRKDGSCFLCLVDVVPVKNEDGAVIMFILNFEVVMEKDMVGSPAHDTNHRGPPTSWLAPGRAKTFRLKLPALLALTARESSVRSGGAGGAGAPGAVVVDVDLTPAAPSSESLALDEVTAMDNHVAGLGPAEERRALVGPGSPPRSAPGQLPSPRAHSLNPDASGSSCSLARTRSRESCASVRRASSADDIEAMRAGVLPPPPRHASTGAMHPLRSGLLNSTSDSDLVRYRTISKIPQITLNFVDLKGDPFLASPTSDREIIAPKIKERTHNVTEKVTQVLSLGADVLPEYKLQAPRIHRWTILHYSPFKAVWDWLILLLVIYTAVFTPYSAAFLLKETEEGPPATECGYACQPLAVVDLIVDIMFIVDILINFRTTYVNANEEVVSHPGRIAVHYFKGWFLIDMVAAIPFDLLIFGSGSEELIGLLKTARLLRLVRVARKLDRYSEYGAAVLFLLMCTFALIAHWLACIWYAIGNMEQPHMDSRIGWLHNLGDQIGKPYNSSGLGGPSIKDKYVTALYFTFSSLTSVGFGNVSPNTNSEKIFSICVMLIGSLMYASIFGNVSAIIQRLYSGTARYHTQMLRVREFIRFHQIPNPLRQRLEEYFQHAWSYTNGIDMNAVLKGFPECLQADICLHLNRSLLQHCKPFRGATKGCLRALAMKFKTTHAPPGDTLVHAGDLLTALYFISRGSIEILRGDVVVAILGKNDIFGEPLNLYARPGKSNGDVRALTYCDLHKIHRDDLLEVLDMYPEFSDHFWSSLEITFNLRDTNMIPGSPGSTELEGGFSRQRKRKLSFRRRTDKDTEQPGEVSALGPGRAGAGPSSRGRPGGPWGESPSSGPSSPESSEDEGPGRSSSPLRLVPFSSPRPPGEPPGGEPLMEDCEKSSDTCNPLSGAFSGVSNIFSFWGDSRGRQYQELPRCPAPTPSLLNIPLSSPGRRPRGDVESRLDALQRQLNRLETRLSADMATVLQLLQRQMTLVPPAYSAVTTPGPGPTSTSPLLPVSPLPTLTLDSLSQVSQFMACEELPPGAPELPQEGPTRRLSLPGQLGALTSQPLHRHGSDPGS

Point of comparison: `O=C(c1ccc2c(c1)OCO2)C1CCCN(Cc2cn[nH]c2-c2ccccc2)C1` (stereo not shown), “hERG current change (%, negative = inhibition) at 10uM” value -72.2%. Against it:
- O=C(Nc1ccc(Br)cn1)c1ccc2ccccc2c1 — higher, 26.8%
- N=c1occ(C(=O)c2cc(F)ccc2O)cc1C(=O)NC1CCCCC1 — higher, 0.995%
- O=C(COc1ncnc2ccccc12)Nc1ccc(Cl)c([N+](=O)[O-])c1 — higher, -7.85%
- CCOc1ccc(S(=O)(=O)Nc2ccc(C(=O)NCCCN3CCCC3=O)cc2)cc1 — higher, 0.2%
- COCCCn1c(C)csc1=Nc1cccnc1 — higher, 4.68%
- CCCCn1c(C)csc1=Nc1cccnc1 — higher, -2.02%
- Cc1ccc(-c2csc(=Nc3cccnc3)n2CCCn2ccnc2)cc1C — higher, -70.2%
- Cl.c1ccc(-c2csc(=Nc3cccnc3)n2CC2CCCO2)cc1 (stereo not shown) — higher, -31.4%
- Br.COCCn1c(-c2ccccc2)csc1=Nc1cccnc1 — higher, -68.3%
- COCCn1c(-c2ccco2)csc1=Nc1cccnc1.Cl — higher, -3.9%
- COCCn1c(-c2ccc(Br)cc2)csc1=Nc1cccnc1 — higher, -14.2%
- Clc1ccc(-c2csc(=Nc3cccnc3)n2CCCn2ccnc2)cc1Cl — higher, -67.3%
- Cc1csc(=Nc2cccnc2)n1Cc1ccco1 — higher, -0.17%
- CCCNS(=O)(=O)c1ccc(OCC(=O)N2CCC(C(=O)OCC)CC2)cc1 — higher, -12.6%
- COc1ccc(C2Nc3ccccc3NC3=C2C(=O)CC(C)(C)C3)cc1O (stereo not shown) — higher, 19%
- COc1ccc([C@H]2CC(=O)C=C(c3ccc4c5c(cccc35)CC4)C2)cc1 — higher, 16%
- Cc1cc(N2CCCC2=O)ccc1S(=O)(=O)Nc1c(C)nn(C)c1C — higher, 12.3%
- N#C/C(=C(/O)c1ccc(Cl)cc1)c1nc2ccccc2[nH]1 — higher, 7.3%
- Cn1c(NNC(=O)c2cccc3ccccc23)cc(=O)n(C)c1=O — higher, 6.73%
- Cc1cc(NCc2ccco2)nc(N2CCC(C(=O)NC3CCCCC3)CC2)n1 — higher, -71.1%
- Cc1cc(C)nc(N2CCC(C(=O)NC3CCCCCC3)CC2)n1 — higher, -4.75%
- Cc1cc(C)nc(N2CCC(C(=O)NCc3ccco3)CC2)n1 — higher, -1.73%
- O=C(CSc1nnc(NC(=O)c2ccco2)s1)NC1CCCC1 — higher, 18.6%
- Nc1c(N(CCC2=CCCCC2)C(=O)COc2ccc(F)cc2)c(=O)[nH]c(=O)n1Cc1ccccc1 — higher, -6.12%
- CC(Oc1ccc(F)cc1)C(=O)N(CCC1=CCCCC1)c1c(N)n(Cc2ccccc2)c(=O)[nH]c1=O (stereo not shown) — higher, -52%
- CC(Oc1ccccc1)C(=O)N(CCC1=CCCCC1)c1c(N)n(Cc2ccccc2)c(=O)[nH]c1=O (stereo not shown) — higher, -48.6%
- N#Cc1nc(-c2ccc(F)cc2)oc1N1CCN(C(=O)c2ccco2)CC1 — lower, -75.2%
- COc1ccc(-c2nc(C#N)c(N3CCN(C(=O)c4ccco4)CC3)o2)cc1OC — higher, 0.504%
- N#Cc1nc(-c2ccccc2Cl)oc1N1CCN(C(=O)c2ccco2)CC1 — higher, -9.47%
- COc1ccc(N2CCN(c3oc(-c4ccco4)nc3C#N)CC2)cc1 — higher, -47.9%
- N#Cc1nc(-c2ccccc2F)oc1N1CCN(C(=O)c2ccco2)CC1 — higher, -18.2%
- COc1cccc(-c2nc(C#N)c(N3CCN(C(=O)c4ccco4)CC3)o2)c1 — higher, -35.1%
- N#Cc1nc(-c2ccco2)oc1N1CCOCC1 — higher, 4.48%
- N#Cc1nc(-c2ccccc2)oc1N1CCN(C(=O)c2ccco2)CC1 — lower, -75.7%
- N#Cc1nc(-c2ccco2)oc1N1CCN(c2ccccc2)CC1 — higher, -62.9%
- O=C(CCCN1C(=O)c2ccccc2C1=O)NCCCN1CCOCC1 — higher, 20.3%
- CCCCCCCCCCCCN1[C@@H](CC(=O)OC)c2cc(F)cc(F)c2S1(=O)=O — higher, 11.1%
- CCN(CC)/C(=N\S(=O)(=O)c1ccc(F)cc1)c1ccccc1 — higher, 8.34%
- Cc1cc2n(n1)C(c1sccc1C)Nc1ccccc1-2 (stereo not shown) — higher, -15.9%
- Cc1ccc(Cn2c(C(CO)Nc3nc(-c4ccc(F)cc4)cs3)nc3ccccc32)cc1 (stereo not shown) — higher, 15.4%
- CCOC(=O)c1ccc(NC(=O)NCCc2cnc[nH]2)cc1 — higher, 4.44%
- O=C(c1ccccc1[N+](=O)[O-])N1CCCC(C(=O)N2CCCCCC2)C1 (stereo not shown) — higher, 10.6%
- O=C(Nc1cccc(F)c1)c1cc(-c2ccco2)nc2ccccc12 — higher, 9.26%
- COc1ccc(S(=O)(=O)N2CCC(N3CCCC3)CC2)cc1 — higher, 22.3%
- O=S(=O)(c1ccc(Cl)cc1)N1CCC(n2cnc3cc(C(F)(F)F)ccc32)CC1 — lower, -78.4%
- O=C(O)c1ccc(S(=O)(=O)N2CCC(n3nnc4cc(C(F)(F)F)ccc43)CC2)cc1 — higher, -37.7%
- COc1ccc(S(=O)(=O)N2CCC(n3cnc4cc(C(F)(F)F)ccc43)CC2)cc1 — lower, -73.1%
- O=C(O)c1cccc(S(=O)(=O)N2CCC(n3nnc4cc(C(F)(F)F)ccc43)CC2)c1 — higher, 20.7%
- COc1ccc(S(=O)(=O)N2CCC(N3CCCCC3)CC2)cc1 — higher, -11.7%
- CCOC(=O)C1=C(C)NC(=O)NC1c1ccc(N(CC)CC)cc1 (stereo not shown) — higher, -6.39%
- CCOc1ccc(C(=O)NCC(=O)OCc2cc([N+](=O)[O-])cc3c2OCOC3)cc1OCC — higher, -12%
- O=C(c1ccc2c(c1)OCO2)C1CCCN(Cc2ccccn2)C1 (stereo not shown) — higher, -30.9%
- O=C(c1ccc2c(c1)OCO2)C1CCCN(Cc2cn[nH]c2-c2cccc(F)c2)C1 (stereo not shown) — lower, -78.1%
- O=C(c1ccc2c(c1)OCO2)C1CCCN(Cc2c(F)cccc2Cl)C1 (stereo not shown) — higher, -32.5%
- c1ccc(-c2[nH]ncc2CN2CCN(Cc3ccc4c(c3)OCO4)CC2)cc1 — higher, -37.9%
- Cc1ccc(CN2CCN(Cc3cn[nH]c3-c3cccc(F)c3)CC2CCO)o1 (stereo not shown) — higher, -25.8%
- O=C(Nc1ccc2c(c1)OCO2)N1CCCc2ccccc21 — higher, 11.7%
- COc1cc(/C=N/NC(=O)c2ccc(O)cc2)ccc1OCC(=O)Nc1cccc([N+](=O)[O-])c1 — higher, 10.3%
- O=S1(=O)N(Cc2ccccc2F)CCCN1Cc1c(F)cccc1Cl — higher, 7.29%
- CC(=O)Nc1ccc(S(=O)(=O)NCc2ccc3[nH]c(C)cc3c2)cc1 — higher, 21%
- N#Cc1ccccc1NC(=O)CN1CCN(c2ccccn2)CC1 — higher, -29.8%
- O=C(CN1CCN(c2ccccn2)CC1)Nc1ccc(F)cc1.O=C(O)C(=O)O — higher, -47.2%
- Cc1cc(Br)ccc1NC(=O)CN1CCN(c2ccccn2)CC1 — higher, -71.5%
- CC(C(=O)Nc1cc([N+](=O)[O-])ccc1Cl)N1CCN(c2ccccc2)CC1 (stereo not shown) — higher, 12.3%
- Cc1ccc([N+](=O)[O-])cc1NC(=O)C(C)N1CCCCC1 (stereo not shown) — higher, 30.2%
- Cc1ccc(NC(=O)CN2CCN(c3ccccn3)CC2)c(Cl)c1 — higher, -1.57%
- O=C(CN1CCN(c2ccccn2)CC1)Nc1ccccc1Br — higher, -31.6%
- N#Cc1ccc(NC(=O)CN2CCN(c3ccccn3)CC2)cc1 — higher, -71.9%
- O=C(CN1CCN(c2ccccn2)CC1)Nc1ccc(Br)cc1 — higher, -57.7%
- Cc1cc([N+](=O)[O-])ccc1NC(=O)C(C)N1CCN(c2ccccn2)CC1 (stereo not shown) — higher, -71.4%
- CC(=O)Nc1ccc(NC(=O)CN2CCN(c3ccccn3)CC2)cc1 — higher, 13.3%
- O=C(CN1CCN(c2ccccn2)CC1)Nc1ccccc1 — higher, -9.4%
- COc1ccc(/C=N/NC(=O)c2ccc(NC(=O)C3CCCCC3)cc2)cc1O — higher, 24.3%
- Cc1cc(NC(=O)CSc2ccc(-c3ccc(Br)cc3)nn2)no1 — higher, 11.1%
- Cc1cc(C)cc(N(CCC#N)C(=O)CSc2n[nH]c(N)n2)c1 — higher, 12.6%
- O=C(NCCN1CCOCC1)c1ccc(NS(=O)(=O)c2cccc([N+](=O)[O-])c2)cc1 — higher, 10.6%
- Cc1ccc(/C=N/N2CCN(Cc3cccc4ccccc34)CC2)s1 — higher, -3.05%
- Cc1ccc(C2=NN(S(=O)(=O)c3ccccc3)C(c3ccco3)C2)cc1 (stereo not shown) — higher, 8.53%
- CCS(=O)(=O)Nc1ccc(C2=NN(S(=O)(=O)c3ccc(F)cc3)C(c3ccco3)C2)cc1 (stereo not shown) — higher, -38.8%
- CS(=O)(=O)Nc1cccc(C2=NN(S(=O)(=O)c3ccccc3)C(c3ccco3)C2)c1 (stereo not shown) — higher, -29.9%
- CS(=O)(=O)Nc1ccc(C2=NN(S(=O)(=O)c3ccc(F)cc3)C(c3ccco3)C2)cc1 (stereo not shown) — higher, -70.2%
- COc1ccc(S(=O)(=O)N2N=C(c3cccc(NS(C)(=O)=O)c3)CC2c2ccco2)cc1 (stereo not shown) — higher, -3.61%
- COc1ccc(S(=O)(=O)N2N=C(c3ccc(NS(C)(=O)=O)cc3)CC2c2ccco2)cc1 (stereo not shown) — lower, -74.2%
- CCCc1cc(=O)oc2cc(C)cc(OCC(=O)NCC(O)c3ccccc3)c12 (stereo not shown) — higher, 13.5%
